According to publication PMC12136788:
Over roughly 5,800 sequences, “enrichment r” has its median near 0.68; the highest 2% begin near 11. These entries were drawn from the full list.

B1: chr6:106663037:106663138:+|CDS|ENSG00000130348|msi1|FALSE|unique (ssRNA)
RNA: GGGAGUUCUACAGUCCGACGAUCAGCACAGAAAGUGAGACGCCUCAUUGCUAAUGACUUUGUAAAUGCUUUUAACUCUGGAGUAGAUGUCUUGCUAACUCCCACCACCUUGAGUGAGGCAGUACCAUACUUGGAGUUCAUCAACAACAGAGGAUUGAGCAUCA
B2: ENSG00000070961:be:win_1|CDS|ENSG00000070961|bound_else_gene|NA|bound_elsewhere_windowed (ssRNA)
RNA: GGGAGUUCUACAGUCCGACGAUCAUGGGCGACAUGGCAAACAACUCAGUUGCUUACAGUGGUGUGAAAAACUCUUUGAAGGAAGCUAAUCAUGAUGGAGACUUUGGAAUUACGCUCGCAGAGCUGCGGGCUCUCAUGGAGCUCCAACAGAGGAUUGAGCAUCA
B3: chr3:185917260:185917361:-|3pUTR|ENSG00000136527|msi1|FALSE|unique (ssRNA)
RNA: GGGAGUUCUACAGUCCGACGAUCUGGCAAAAAGCAACAAUAAACAGUUUGAUUUUUACUUUUCUUUCUAACAUAUCAAUGCUUAGCAGAACUAUUCAGAUUGUCAGUAGUAAAUUUAAAGACAAAUGCCCGUUUUCCUCCAGUCAACAGAGGAUUGAGCAUCA
B4: chr8:17299120:17299221:-|3pUTR|ENSG00000003987|unk|total|mutant (ssRNA)
RNA: GGGAGUUCUACAGUCCGACGAUCUCCUCAUUAUUUAAAAAUGCUAAACCUUGUAUCUCACUUUUUCUCUAACACUGAUUUAACCGCUAACGAGGCCGAAGCAACAUUCAUUCUCCUGGUCUUACAUAUGAAUUUAAGUAUCAGCAACAGAGGAUUGAGCAUCA
B5: chr12:21491601:21491717:-|CDS|ENSG00000004700|unk|FALSE|unique (ssRNA)
RNA: GGGAGUUCUACAGUCCGACGAUCGCUGCCUCCCAUAGCUCUAACUGAGGAACUGGAUUCUAUAACCAGUGAGCUACAUGCAGUAGAAAUUCAAAUUCAAGAACUUACGGAAAGGCAACAAGAGCUUAUUCAGAAAAAAAAAGUCAACAGAGGAUUGAGCAUCA
B6: chr9:130903550:130903651:-|3pUTR|ENSG00000130720|msi1|total|mutant (ssRNA)
RNA: GGGAGUUCUACAGUCCGACGAUCAAAUACCCGGCAUUAUGGGGACAGAGAGCAGGGGGCAGACAGCACCCCUGGAGUCCUCCCCGCAGAUCGUGGGGAACGUCAGGUCUCUCUGAGGUCAGGUCUGAGGCCAGUAUCCUCCAGCAACAGAGGAUUGAGCAUCA
B7: chr1:113590523:113590624:+|CDS|ENSG00000081026|unk|FALSE|unique (ssRNA)
RNA: GGGAGUUCUACAGUCCGACGAUCUCAUCUGACUGGAUGAAGACUGUUCCAAGUUACAACCAAACAAAUAGCUCCAUGGACUUUAGAAAUUAUAUGAUGAGAGAUGAGACUCUGGAACCACUGCCCAAAAACUGGGAAAUGGCCCAACAGAGGAUUGAGCAUCA
B8: chr4:127885990:127886091:+|CDS|ENSG00000142731|msi1|FALSE|unique (ssRNA)
RNA: GGGAGUUCUACAGUCCGACGAUCAUUACUUAUCGGGAGACCACCCUUCGACACUGACACAGUCAAGAACACAUUAAAUAAAGUAGUAUUGGCAGAUUAUGAAAUGCCAUCUUUUUUGUCAAUAGAGGCCAAGGACCUUAUUCACAACAGAGGAUUGAGCAUCA
B9: chr8:23842656:23842757:-|3pUTR|ENSG00000159167|msi1|total|mutant (ssRNA)
RNA: GGGAGUUCUACAGUCCGACGAUCCCCCAAACUUAUGGACACUGCCUCCGCCUCUUGGAAAUCAGGCCGACCAUAUUCUAAGUCCGACUCUUCCCCUCCCUCCCACACUUCCCACCCCCAGGCAAGGCUGACUUCUCUGAAUCACAACAGAGGAUUGAGCAUCA
B10: ENSG00000070961:be:win_3851|3pUTR|ENSG00000070961|bound_else_gene|NA|bound_elsewhere_windowed (ssRNA)
RNA: GGGAGUUCUACAGUCCGACGAUCUUUUUGGGGGGUGGGAGAAAUGAACUGACAGAUAAACAGUAACUCAGCGUAAGUGACCUGUGGAUCAUCAGUAGUACCCAAGCAUGGUCCUGAACAGUGUAUUAGCAGAGCUUUAGUUUACAACAGAGGAUUGAGCAUCA
B11: chr19:34227675:34227687:+|3pUTR|ENSG00000257103|msi1_unk|FALSE|overlapping (ssRNA)
RNA: GGGAGUUCUACAGUCCGACGAUCUUAAAACAUGAGCAUUAAAUAUAUUUGGAAUAGCAGAAGGUUAAGUAAUUUCUUAUGUAUAGUUAAACUAAAGCAGUACUUCAGUGGGACUUAACAAGUAUUUUUUCAUCACUGAAAGGUCAACAGAGGAUUGAGCAUCA
B12: chr19:51415897:51416167:-|CDS|ENSG00000142512|control|control|control (ssRNA)
RNA: GGGAGUUCUACAGUCCGACGAUCGCCACACUGAGCUGGGUCCUGCAGAACAGAGUCCUCUCCUCGUCCCAUCCCUGGGGCCCUAGACCCCUGGGGCUGGAGCUGCCCGGGGUGAAGGCUGGGGAUUCAGGGCGCUACACCUGCCAACAGAGGAUUGAGCAUCA
B13: chr1:180199467:180199568:+|3pUTR|ENSG00000116260|msi1|FALSE|unique (ssRNA)
RNA: GGGAGUUCUACAGUCCGACGAUCCACAGGAACAAUUUCCUCAAGGAGACAGUGGCAUGGAGCUUUGAAAGACGAGUAGGUGUUAGCAAGGAAAUAAGGAGGAACGGGGGUUACGGGCAGAGGAGAAAGCACAUGCCAAGUCAGCAACAGAGGAUUGAGCAUCA
B14: chr15:55376998:55377117:-|CDS|ENSG00000260916|unk|total|mutant (ssRNA)
RNA: GGGAGUUCUACAGUCCGACGAUCUAUCUAUAUUGGAACUGCCAGUGAUGAUUCUGAUAUUGUUACCCUUGAGCCACCUAAGUCCGAAGAAAUUGGAAAUCAAGAAGUUGUCAUUGUUGAAGAAGCACAGAGUUCAGAAGACUUCAACAGAGGAUUGAGCAUCA

The binders below were run against T1, UNK ZnF1-6 (called full-length) (human, UniProt Q9C0B0 30-357) (assay: nsRBNS (natural sequence RNA bind-n-seq); RBNS binding buffer (assumed for nsRBNS): 25 mM Tris pH 7.5, 150 mM KCl, 3 mM MgCl2, 0.01% Triton X-100, 500 ug/ml BSA, 20 U/ml SUPERase-In, 4 C; UNK is unkempt and MSI1 is Musashi-1; names of the RNAs are library labels; protein concentration not given here; high values mean tight binding).
T1 sequence: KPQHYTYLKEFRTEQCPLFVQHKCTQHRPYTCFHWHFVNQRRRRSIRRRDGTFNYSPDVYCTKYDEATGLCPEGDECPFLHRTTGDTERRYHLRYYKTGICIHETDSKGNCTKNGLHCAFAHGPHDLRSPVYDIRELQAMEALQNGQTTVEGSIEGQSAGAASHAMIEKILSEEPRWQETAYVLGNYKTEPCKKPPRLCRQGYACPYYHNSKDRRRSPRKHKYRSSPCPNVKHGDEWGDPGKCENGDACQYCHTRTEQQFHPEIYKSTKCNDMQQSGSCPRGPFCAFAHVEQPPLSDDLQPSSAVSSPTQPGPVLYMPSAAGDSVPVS

| Binder | binding signal [enrichment R] |
| --- | --- |
| B1 | 0.484 |
| B2 | 0.508 |
| B3 | 0.751 |
| B4 | 0.98 |
| B5 | 0.594 |
| B6 | 0.72 |
| B7 | 1.15 |
| B8 | 1.26 |
| B9 | 1.07 |
| B10 | 1.18 |
| B11 | 1.37 |
| B12 | 0.641 |
| B13 | 1.51 |
| B14 | 0.258 |
